ChEMBL document CHEMBL4513216, “Probing the Open Global Health Chemical Diversity Library for Multistage-Active Starting Points for Next-Generation Antimalarials” (ACS Infect Dis, 2020)
Among all 69,000 compounds or so, about 8,600 (12%) showed an effect of 50% or more. This excerpt belongs to a sample that is enriched for strong results.

The compounds below were run on Plasmodium berghei (assay: Screen against P. berghei liver stage (PbLuc), transformed with Luciferase, at 10uM). Conditions: tested at 10 uM.
Assay type: functional, HepG2

Row | Compound | INHIBITION [%]
1 | CS(=O)(=O)N1CCCC1c1cccc(Cc2ccccc2F)n1 (configuration not stated) | -51.4
2 | CN1CCOC(CN(C(=O)COc2ccccc2)c2nccs2)C1 (configuration not stated) | -2.53
3 | O=C(Nc1nnc(C2CC2)s1)NC1CCOc2ccccc21 (configuration not stated) | 54.4
4 | O=C(NCc1noc(C2CCCO2)n1)c1cn2ccsc2n1 (configuration not stated) | 25.9
5 | N[C@H]1CN(S(=O)(=O)Cc2ccccc2)C[C@@H]1C1CC1 | -28.7
6 | CCN1CCN(Cc2nc(CC(C)C)no2)CC1 | 16.45
7 | CCc1nn(C)c2[nH]nc(NC(=O)c3cccnc3NC(C)C)c12 | 36.3
8 | O=C(NCc1ccc(-n2cncn2)nc1)c1cc(Cl)c2c(c1)OCCO2 | 9.54
9 | CCc1c(O)nc(SCC(=O)N(CC)CC)n(C(C)CC)c1=O (configuration not stated) | 29
10 | Cc1ccc(CCNC(=O)N2CCC(Cc3cnn(C)c3)C2)cn1 (configuration not stated) | -3.58
11 | CN(C1CCCN(c2ccccn2)C1)S(=O)(=O)N1CCOCC1 (configuration not stated) | 17.85
12 | CCCc1cc(N2CCC(NCC3(O)CCCCC3)CC2)nc(C)n1 | 6.69
13 | CCn1c(C)nnc1CN(C)C1CCN(CCCSC)C1 (configuration not stated) | -69.3
14 | COc1cccc2c1ccn2CCC(=O)N1CCCC(C(=O)O)C1 (configuration not stated) | -22.9
15 | CCN(CC)Cc1cn2c(n1)CN(C(=O)c1cnccn1)CC2 | 37
16 | O=C(CCc1ccc(-c2ccccc2)[nH]1)N1CCCC(n2ccnc2)C1 (configuration not stated) | 3.5625
17 | Cc1ccnc(C2(C)CCCN2S(=O)(=O)c2ccccc2)n1 (configuration not stated) | 45.55
18 | N#Cc1cccn(CCOc2ccc(Cl)cc2)c1=O | 77.2
19 | CCCOCC1CCN(C(=O)c2cnc(C)nc2O)C1 (configuration not stated) | 35.8
20 | Cn1ncnc1-c1ccnc(NCCCc2ccncc2)n1 | 94.3
21 | Cn1c2c(c(=O)n1C)CN(C(=O)c1cccc(F)c1)CCC2 | 46.6
22 | Cc1cnc2c(c1NCc1cccnc1)c(=O)n(C)c(=O)n2C | 71.8

Row | Compound | INHIBITION [%]
23 | CCn1cc(CN2CCN(Cc3cc(C)cc(C)c3)C(=O)C2)cc1C#N | -17.8
24 | c1nc2c(c(C3CC3)n1)CCN(CC1CCOC1)CC2 (configuration not stated) | 13.6
25 | CS(=O)(=O)N1C[C@@H](O)[C@H](N2CCN(c3ccccc3)CC2)C1 | -18.8
26 | CC1CN(Cc2noc(C3CC3)n2)CCN1Cc1nccn1C (configuration not stated) | 55.9
27 | O=C(CCCSc1ccc(NC(=O)C2CC2)nn1)NCC1CCCO1 (configuration not stated) | 34.6
28 | NC(=O)C1CCCN(Cc2c(-c3ccco3)[nH]c3ncccc23)C1 (configuration not stated) | 61.4
29 | Cc1ccc(CN2C[C@H]3C[C@H](C(=O)NCC4CC4)N(C)[C@H]3C2)o1 | 18.6
30 | CCCc1nc(N2CCN(Cc3ccccn3)CC2)c2cnn(C)c2n1 | 27.6
31 | O=C(Cc1c(F)cccc1Cl)NC1CCCCNC1=O (configuration not stated) | -1.85
32 | CC(Oc1cc(Cl)cc(Cl)c1)C(=O)NCCC(=O)N(C)C (configuration not stated) | 30.7
33 | CC(=O)N1CCCN(CCCSCc2ccccc2)CC1 | 15.7
34 | CCn1ccnc1C1CCN(Cc2cccc(C)n2)CC1 | 24.2
35 | COCCN1C(=O)C2(CCN(CC3CC3)CC2)c2ccccc21 | 55.7
36 | Cc1cc(O)c(OCC(=O)Nc2nc3c(s2)CCCCC3)cn1 | 54.9
37 | CCCc1nnc(N2CCC3(CCC(=O)N(C)C3)CC2)o1 | 47.2
38 | CN(CC(=O)N(C)C1CC1)C1CCN(c2ccc(Cl)cc2)CC1 | 29
39 | CCC(CNC1CCN(C(C)=O)CC1)Oc1cccc(C)c1 (configuration not stated) | 61.5
40 | CCN1CCC2(CC1)CN(CCO)c1ccccc12 | -7.94
41 | COc1ccc(CCCNCc2c(C)nn(C)c2N(C)C)cc1OC | 45.7
42 | Cc1nnc(C[C@@H]2COC[C@H]3CN(C(=O)C4=CCCC4)C[C@@H]23)o1 | 36.4
43 | O=C(CN1CCCS1(=O)=O)Nc1ccc(OC2CCCC2)cc1 | -5.94
44 | CN(C)CC1CN(c2cnc3ccccc3n2)CCO1 (configuration not stated) | 38.8

Row | Compound | INHIBITION [%]
45 | CC(C)CCN(CCC(C)C)Cc1nc2c(cnn2C)c(=O)[nH]1 | -11.58
46 | O=C(NC1CCCC1)c1ccc(C2CCCNC2)nc1 (configuration not stated) | -17.7
47 | COc1ccc(C2CCCN2C(=O)NCCn2ccnc2)cc1OC (configuration not stated) | -20.965
48 | CN(Cc1ccc(Cl)c(Cl)c1)C(=O)CNC(N)=O | -36.3
49 | Fc1cccc(N2CCCC3(CN(Cc4cccnc4)CCO3)C2)c1 (configuration not stated) | 71.9
50 | NC(=O)c1ccc(NC(=O)c2ccncc2F)cn1 | 9
51 | Fc1ccc(OC2CCN(Cc3nnc(-c4ccco4)o3)CC2)cc1 | -53.1
52 | CN(C)C(=O)C1OC2(CCN(C(=O)c3ccco3)CC2)c2ccccc21 (configuration not stated) | 12.7
53 | OC(CN1CCN(Cc2nc(C3CC3)no2)CC1)c1ccccc1 (configuration not stated) | -45.9
54 | N#CC1(C(=O)N2C[C@H](Nc3ccnc(N)n3)[C@@H](C3CC3)C2)CCOCC1 | 26.9
55 | CN(C)CCN1C(=O)CCCC12CCCN(C(=O)c1ccncc1)C2 (configuration not stated) | 5.68
56 | CN1CCCCC[C@@H]2[C@@H]1[C@H](c1ccccc1)CN2C(=O)c1ccccn1 | -37
57 | COCC(=O)NC(CC(C)C)c1nc2cccnc2n1C (configuration not stated) | -0.232
58 | O=S1(=O)COCCN1Cc1ccc(F)c(F)c1 | 29.9
59 | Cc1nn(C)c(C)c1C1CCCN1Cc1cccc(C(N)=O)c1 (configuration not stated) | 5.37
60 | CC(C)Nc1cc(N2CCC(n3cc(CCO)nn3)CC2)ncn1 | 19.3
61 | CCCN1CCCCC1C(=O)Nc1ccc(-c2nnc[nH]2)cc1 (configuration not stated) | -28.6
62 | Cc1cccc(CN2CC[C@@H]3O[C@@H](C(=O)N4CCN(C)CC4)C[C@@H]32)n1 | -5.25
63 | Fc1ccc(C2CCCCN2Cc2cc(-c3ccccn3)no2)cc1 (configuration not stated) | 51.8
64 | CCOc1ccccc1CN1CCc2nc3ccsc3c(=O)n2CC1 | 49.6
65 | CC(=O)N1CCC2(CC1)CC(N1CCOCC1)c1ccc(C)cc12 (configuration not stated) | -39.2
66 | COCc1ncc(CN2CCC(Oc3ccccc3C)CC2)cn1 | 26.8

Row | Compound | INHIBITION [%]
67 | CC(C)n1nc(CN2CCOCC2)c2c1CN(C(=O)c1ccno1)C2 | 62.3
68 | Cn1cccc1C(=O)COc1ccc(S(N)(=O)=O)cc1 | -55.3
69 | Clc1ccc2cccnc2c1CN1CCCC(Cn2cncn2)C1 (configuration not stated) | 22.9
70 | Cc1nc(CN2CCCC(N(C)Cc3c(C)noc3C)C2)no1 (configuration not stated) | 58
71 | Cc1nccc(NCc2cncc3c2CCN(CCN(C)C)C3)n1 | 29.4
72 | Cc1nnc2n1CCN(c1nc3ccccc3o1)C2 | 2.97
73 | CN(C)c1ccc(C(=O)NCc2cccnc2-n2cncn2)cc1F | 52.6
74 | Cc1n[nH]c(NC(=O)c2ccc(COCC(F)(F)F)cc2)c1C | 52.5
75 | CC1CCN(c2nc3cn(-c4ccc5c(c4)OCO5)c(=O)c-3c[nH]2)CC1 | 23.5
76 | NC(=O)COc1cccc(C(=O)NCc2ccc(Cl)s2)c1 | 3.03
77 | CCN(CC(=O)NC1(C)CCS(=O)(=O)C1)Cc1ccc(OC)c(F)c1 (configuration not stated) | -9.37
78 | Cc1nc(N2CCC(O)(c3ccccc3)CC2)c2c(C)nn(C)c2n1 | 28.4
79 | Cc1[nH]ncc1CCCNC(=O)Nc1ccc(C#N)cc1 | -70.3
80 | c1c[nH]c(-c2cn(CCSc3cnn[nH]3)nn2)n1 | 33.2
81 | CC(O)c1cccc(OCc2ccon2)c1 (configuration not stated) | 74.3
82 | O=C(NCC(F)(F)F)NC1CCCc2c1cnn2CCO (configuration not stated) | 37.1
83 | O=C1COC2(CCN(S(=O)(=O)C3CC3)CC2)CN1c1ccsc1 | 3.25
84 | CCc1ccc2c(c1)C(CCNC(=O)CSC(F)(F)F)C(=O)N2 (configuration not stated) | 40.6
85 | O=C(O)c1ccccc1-n1cnc(CN2CCc3ccccc3C2)c1 | 12.8
86 | CCOc1ccccc1C(C(=O)O)N(C)Cc1nc(C)c[nH]1 (configuration not stated) | 21.1
87 | COc1cc(-c2cc(C3CCOC3)c(C#N)c(N)n2)ccc1O (configuration not stated) | 53
88 | Cc1csc(CNC(=O)NC(C)c2ccc3c(c2)CCC(=O)N3)n1 (configuration not stated) | 9.64

Row | Compound | INHIBITION [%]
89 | COc1ccc(CN(C)[C@@H]2CN(C(=O)c3cncs3)C[C@H]2O)cc1 | 56.8
90 | Cn1ccnc1SC1CCc2ccccc2NC1=O (configuration not stated) | 4.07
91 | Cc1cccc(CN2CCCC(O)(CNCCc3c[nH]cn3)C2=O)c1 (configuration not stated) | 48.1
92 | COc1cc(NC(=O)CCn2nc(-c3cccs3)oc2=O)cc(OC)c1 | -7.81
93 | Cc1cc(S(=O)(=O)N2CCC(S(C)(=O)=O)CC2)ccc1F | 16.6
94 | Cc1ccc(C2CN(CCS(=O)(=O)C(C)C)CCO2)c(C)c1 (configuration not stated) | 30.7
95 | COCC1CN(C(=O)Cc2ccsc2)Cc2c1cnn2C (configuration not stated) | 46.2
96 | Cc1nn(C)c(C)c1CN1CCCC(c2ccc(C(=O)O)cc2)C1 (configuration not stated) | 6.88
97 | Cc1cccc(NC(=O)[C@@H]2CCCN2Cc2cnc3ccccn23)n1 | 45.7
98 | Cc1cccc(S(=O)(=O)N2C[C@@H]3C[C@@H](c4nc(C)no4)O[C@@H]3C2)c1 | 49.4
99 | CCCc1cnc(C)nc1N1CCC(Cn2cc(CO)nn2)CC1 | 50.2
100 | COc1c(CNCCc2c[nH]c3cc(F)ccc23)c(C(C)C)nn1C | 44.2
101 | CCOC(=O)[C@]12CCCN(Cc3ccsc3)C[C@H]1CN(CCOC)C2 | -74.6
102 | Cc1cc(C(=O)O)c2c(Br)cccc2n1 | 8.7
103 | Cn1ccnc(Sc2cccc(C#N)c2)c1=O | 15
104 | Cc1cc(C(=O)NCc2ccnc(OCC(F)(F)F)c2)on1 | -20.893
105 | Cc1cc(Br)ccc1C(=O)Nc1c(C(N)=O)n[nH]c1C | 3.87
106 | CC(C)(O)C1CCCN(C(=O)Nc2nc(-c3ccccc3)ns2)C1 (configuration not stated) | -62.8
107 | Cc1ccc(C(=O)NCCS(=O)(=O)N2CCSCC2)n1C | -28.9
